Where “and” joins values, the source holds several entries; their conditions need not be identical. Identical values can stand only once. Unmarked numbers belong to inactive results. Inconclusive results are not listed. Entries that show only a call come without a potency. Calls of active or inactive are those of the source. Unless noted, calls follow the shape of the dose curve; as a rule, active = well fitted curve in the direction sought with a large enough effect in the repeat runs; inconclusive = weak or mixed curves; inactive = no such curve, though single readings can be large; an effect the other way counts as inactive or inconclusive.
Key:
[1] = qHTS assay to identify small molecule agonists of H2AX (AID 1224845; active = well fitted activation curve with a large enough effect in the signal ratio in the repeat runs, not every such curve was filed as active; the % refers to the signal ratio; also: potency is read from the fitted curve at half-maximal effect)
Method in brief: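 Wild-type CHO-K1 cells plated overnight, then exposed 3 hr at 37C to compounds at 15 concentrations (0.76% DMSO). Lysed, then HTRF anti-pH2AX(S139)-cryptate/anti-H2AX-d2 detection after 24 hr at room temperature; emissions 665 and 620 nm.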

[2] = qHTS assay to identify small molecule agonists of the hypoxia (HIF-1) signaling pathway (AID 1224846; active = well fitted activation curve with a large enough effect in the signal ratio in the repeat runs, not every such curve was filed as active; the % refers to the signal ratio)
Method in brief: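 Steps: seed ME-180 HRE-bla cells (2,000/well, 0.5% dialyzed FBS); incubate 5 hrs at 37C; pin-transfer compounds or DMSO; incubate 17 hrs; add LiveBLAzer B/G substrate CCF4-AM; measure reporter activation by FRET.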

[3] = qHTS assay to identify small molecule agonists of H2AX - cell viability counter screen (AID 1224847; calls by dose curve; also: nearly all actives have a fitted effect of over 30% in size; also: potency is read from the fitted curve at half-maximal effect; as to activity change, negative = cytotoxicity: top concentration of the series differs between compounds)
Method in brief: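 Compounds tested at 15 concentrations were incubated 3 hr at 37C with wild-type CHO-K1 cells; cellular ATP-based luminescence (CellTiter-Glo) indicated viability.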

[4] = qHTS assay to identify small molecule agonists of the estrogen related receptor (ERR) signaling pathway from Tox21 library (AID 1224849; calls by dose curve; also: nearly all actives have a fitted effect of over 15% in size); conditions: ERR reporter cell line, ONE-Glo luciferase, 18 h; at 92.4 µM (top of the series) unless noted
Method in brief: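 Agonist signal is luciferase luminescence from an ERR reporter cell line treated 18 h at 37 C with DMSO-dissolved compounds, read 30 min after ONE-Glo addition at room temperature.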

[5] = qHTS RealTime-Glo MT Cell Viability Assay in HepG2 cells - 24 hour (AID 1224867); also: nearly all actives have a fitted effect of over 50% in size; also: potency is read from the fitted curve at half-maximal effect
Method in brief: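 HepG2 cells were seeded at 600 cells/well together with NanoLuc luciferase and a cell-permeant prosubstrate, preincubated 5 h at 37 C/5% CO2, then pin-dosed with compounds in DMSO. Nonlytic luminescence from viable cells was read at each time point.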

[6] = A CellTox Green Cytotoxicity Assay to monitor cytotoxicity in HEK293 cells - 0 hour (AID 1224869); also: nearly all actives have a fitted effect of over 50% in size
Method in brief: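 Cytotoxicity was tracked continuously in HEK293 cells by a DNA-binding dye excluded from viable cells. Compounds were transferred in DMSO 5 h after seeding; fluorescence was recorded at intervals up to 40 h.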

[7] = qHTS RealTime-Glo MT Cell Viability Assay in HepG2 cells - 40 hour (AID 1224870); also: nearly all actives have a fitted effect of over 50% in size; also: potency is read from the fitted curve at half-maximal effect
Method in brief: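 HepG2 cells mixed with RealTime-Glo MT reagents (NanoLuc plus cell-permeant prosubstrate) were seeded at 600 cells/well, incubated 5 h at 37 C/5% CO2, then pinned with compounds in DMSO; nonlytic luminescence tracked viability during 40 h treatment.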

[8] = qHTS RealTime-Glo MT Cell Viability Assay in HEK293 cells - 32 hour (AID 1224868); also: nearly all actives have a fitted effect of over 50% in size; also: potency is read from the fitted curve at half-maximal effect; as to activity change, negative = cytotoxic: top concentration of the series differs between compounds
Method in brief: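 HEK293 cells were seeded at 600 cells/well together with NanoLuc luciferase and cell-permeant prosubstrate, preincubated 5 h at 37 C/5% CO2, then given compound in DMSO by pintool. Luminescence from viable-cell prosubstrate reduction was read repeatedly over 40 h.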

[9] = qHTS assay to identify small molecule antagonists of the estrogen related receptor (ERR) signaling pathway from Tox21 library (AID 1224848); also: nearly all actives have a fitted effect of over 50% in size; also: potency is read from the fitted curve at half-maximal effect
Method in brief: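 Screening used an ERR reporter line supplied by NTP, exposed for 18 h at 37 C to library compounds delivered in DMSO. Signal was luciferase luminescence developed with ONE-Glo at room temperature for 30 min.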

With `O=c1[nH]c(Cl)c(Cl)cc1Cl` the Potency [1] was “inactive”, the Potency [2] was “inactive” and the Potency [3] was “inactive”. The activity change, positive = activation [4] was -28.7%, the Potency [5] was “inactive” and the Potency [6] was “inactive”. For the same compound, the Potency [7] was “inactive”.

In the case of `O.O.O.O=C([O-])[C@H]([O-])[C@@H]([O-])C(=O)[O-].O=C([O-])[C@H]([O-])[C@@H]([O-])C(=O)[O-].[K+].[K+].[Sb+3].[Sb+3]`, the Potency [1] is reported as 114 µM (active) and the Potency [3] is reported as “inactive”.

Work on `CC(=O)[O-].CC(=O)[O-].CC(=O)[O-].[Sb+3]` yielded an activation (H2AX phosphorylation) [1] of 1.32% [at 5.45 µM], an activation [2] of -0.789% [at 2.67 µM] and an activity change, negative = cytotoxicity [5] of -0.623% [at 2.72 µM]. For the same compound, the activity change, negative = cytotoxic [8] was 7.03% [at 2.72 µM] and the cytotoxicity [6] was -0.412% [at 2.72 µM].

With `[Cl][Hg][c]1ccccc1` the Potency [1] was “inactive”, the Potency [3] was 7.13 µM (active) and the Potency [5] was 2.75 µM (active). The Potency [8] was 1.1 µM (active), the Potency [6] was “inactive” and the Potency [7] was 3.09 µM (active).

In the case of `Cc1ccc([N+](=O)[O-])[c]2c1[O][Hg]2`, the Potency [1] is reported as 0.695 µM (active), the Potency [5] is reported as 2.39 µM (active) and the Potency [6] is reported as “inactive”. The Potency [7] was 3.01 µM (active).

For `CN1CCc2cc(Cl)c(O)cc2[C@H]2c3ccccc3CC[C@@H]21`, the Potency [1] was “inactive”, the Potency [2] was “inactive” and the Potency [9] was “inactive”. For the same compound, the activity change, positive = activation [4] was 0.522% [at 42.5 µM], the Potency [5] was “inactive” and the Potency [7] was “inactive”.

For `CN(C)CCc1c[nH]c2ccccc12`, the Potency [1] was “inactive”, the Potency [2] was “inactive” and the Potency [3] was “inactive”. For the same compound, the Potency [5] was “inactive”, the Potency [8] was “inactive” and the Potency [6] was “inactive”. The Potency [7] was “inactive”.

In the case of `O=S(=O)(NS(=O)(=O)C(F)(F)F)C(F)(F)F`, the Potency [1] is reported as “inactive”, the Potency [5] is reported as “inactive” and the Potency [8] is reported as 1.94 µM (active). The Potency [6] was “inactive” and the Potency [7] was “inactive”.

For `CCCCn1cc[n+](C)c1.[Cl][Fe-]([Cl])([Cl])[Cl]`, the Potency [2] was “inactive”, the Potency [3] was “inactive” and the Potency [5] was “inactive”. The Potency [6] was “inactive” and the Potency [7] was “inactive”.

In the case of `C=C(C)C(=O)[O][Sn]([CH2]CCC)([CH2]CCC)[CH2]CCC`, the Potency [3] is reported as 0.713 µM (active), the Potency [9] is reported as 0.486 µM (active) and the activity change, positive = activation [4] is reported as -73.3%. The Potency [5] was 0.436 µM (active), the Potency [8] was 0.275 µM (active) and the Potency [7] was 0.195 µM (active).

For `Nc1ccc(N=Nc2ccccc2)cc1`, the Potency [9] was “inactive”, the activity change, positive = activation [4] was 69.2% (active) and the Potency [5] was “inactive”. The Potency [7] was “inactive”.

In the case of `COC(=O)c1cc(Oc2ccc(Cl)cc2Cl)ccc1[N+](=O)[O-]`, the Potency [1] is reported as “inactive”, the Potency [2] is reported as “inactive” and the Potency [5] is reported as “inactive”. For the same compound, the Potency [7] was “inactive”.

In the case of `Brc1ccc(Oc2ccc(Br)cc2Br)c(Br)c1`, the Potency [1] is reported as “inactive”, the Potency [3] is reported as 113 µM (active) and the Potency [9] is reported as “inactive”. The activity change, positive = activation [4] was 13%, the Potency [5] was “inactive” and the Potency [8] was 49 µM (active). For the same compound, the Potency [6] was “inactive” and the Potency [7] was “inactive”.

For `CC(C)N(C(=O)CCl)c1ccccc1`, the Potency [9] was 15.4 µM (active) and 13.7 µM (active) and the activity change, positive = activation [4] was -77.7% and -74.7%.

For `CCCCCCC[CH2][Sn]([Cl])([Cl])[CH2]CCCCCCC`, the Potency [9] was 61.1 µM (active), the Potency [5] was “inactive” and the Potency [8] was “inactive”. The Potency [6] was “inactive” and the Potency [7] was “inactive”.

With `CC(=O)[O-].CC(=O)[O-].O.O.[Zn+2]` the Potency [1] was “inactive”, the Potency [5] was “inactive” and the Potency [8] was “inactive”. The Potency [7] was “inactive”.

For `CCCCN(CCCC)C(=S)S`, the Potency [1] was “inactive”, the Potency [2] was “inactive” and the Potency [9] was “inactive”. For the same compound, the Potency [5] was “inactive”, the Potency [6] was “inactive” and the Potency [7] was “inactive”.

For `O=[N+]([O-])c1cccc2cccc([N+](=O)[O-])c12`, the Potency [2] was “inactive”, the Potency [3] was “inactive” and the Potency [5] was “inactive”. For the same compound, the Potency [8] was “inactive”, the Potency [6] was “inactive” and the Potency [7] was “inactive”.

With `CCc1cccc(C)c1N(C(=O)CCl)[C@@H](C)COC` the Potency [2] was “inactive”, the Potency [9] was 61.1 µM (active) and the activity change, positive = activation [4] was -67.3%. For the same compound, the Potency [6] was “inactive” and the Potency [7] was “inactive”.

In the case of `CCCCCCCc1ccc(O)cc1`, the Potency [3] is reported as 50.5 µM (active), the Potency [8] is reported as 19.5 µM (active) and the Potency [6] is reported as “inactive”. The Potency [7] was “inactive”.

For `Clc1ccc(C(c2ccc(Cl)cc2)C(Cl)Cl)cc1`, the Potency [1] was 89.8 µM (active), the Potency [3] was 80 µM (active) and the Potency [5] was “inactive”. The Potency [6] was “inactive” and the Potency [7] was “inactive”.

With `CC(=O)C(Cl)C(=O)N(C)C` (centres undefined) the Potency [2] was “inactive”, the Potency [3] was “inactive” and the Potency [5] was “inactive”. The Potency [8] was “inactive”, the Potency [6] was “inactive” and the Potency [7] was “inactive”.

For `CO/N=C(/C1=NOCCO1)c1ccccc1Oc1ncnc(Oc2ccccc2Cl)c1F`, the Potency [1] was “inactive”, the Potency [2] was “inactive” and the Potency [3] was 12.7 µM (active). For the same compound, the Potency [6] was “inactive”.

For `ClC1=C(Cl)[C@]2(Cl)[C@@H]3[C@H]4C[C@H]([C@@H]5O[C@H]45)[C@@H]3[C@@]1(Cl)C2(Cl)Cl`, the Potency [1] was “inactive”, the Potency [2] was “inactive” and the Potency [5] was “inactive”. For the same compound, the Potency [8] was “inactive”, the Potency [6] was “inactive” and the Potency [7] was “inactive”.

For `CCOP(=O)(OCC)Oc1cc(C)nc(C(C)C)n1`, the Potency [1] was “inactive”, the Potency [2] was “inactive” and the Potency [9] was “inactive”. For the same compound, the activity change, positive = activation [4] was -6.77%, the Potency [5] was “inactive” and the Potency [8] was “inactive”. For the same compound, the Potency [6] was “inactive”.

In the case of `O=c1c2ccccc2c(=O)c2c1cc(Cl)c1[nH]c3c([nH]c12)c(Cl)cc1c(=O)c2ccccc2c(=O)c13`, the Potency [2] is reported as “inactive”, the Potency [3] is reported as “inactive” and the Potency [9] is reported as “inactive”. For the same compound, the activity change, positive = activation [4] was -7.42%, the Potency [5] was “inactive” and the Potency [8] was “inactive”. For the same compound, the Potency [6] was “inactive” and the Potency [7] was “inactive”.

In the case of `[O]=[Cr][O][Cr]=[O]`, the Potency [1] is reported as “inactive”, the Potency [2] is reported as “inactive” and the Potency [3] is reported as “inactive”. For the same compound, the Potency [5] was “inactive”, the Potency [6] was “inactive” and the Potency [7] was “inactive”.

For `CC(=O)[O][Sn]([c]1ccccc1)([c]1ccccc1)[c]1ccccc1`, the Potency [1] was 0.101 µM (active), the Potency [3] was 0.142 µM (active) and the Potency [9] was 0.077 µM (active). The Potency [8] was 0.0389 µM (active) and the Potency [6] was “inactive”.

For `Fc1ccc(C(OCCN2CCN(CCCc3ccccc3)CC2)c2ccc(F)cc2)cc1`, the Potency [9] was 6.68 µM (active), the activity change, positive = activation [4] was -58.9% [at 42.5 µM] and the Potency [5] was 23.9 µM (active). The Potency [8] was 9.52 µM (active), the Potency [6] was “inactive” and the Potency [7] was 26.8 µM (active).
